The entries come from a sample that favours hits as a whole.
HT1080-NT tox: qHTS for induction of synthetic lethality in tumor cells producing 2HG: qHTS for the HT-1080-NT fibrosarcoma cell line; AID 686970, 2013; Potency, µM (highest dose often 46.1 µM), without a hit: at the top dose activity, negative = less viability, usual class: cytotoxic; HT-1080-NT fibrosarcoma viability, CellTiter-Glo ATP luminescence, 48 h; hit rate 1.6% among 360,000;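 note: NT is the 2HG producing partner of a matched IDH1 knockdown line; potency is the fitted concentration of half-maximal effect; 0% = DMSO-treated cells and -100% = media-only wells without cells; nearly all actives have a fitted effect of over 55% in size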
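Viability of the 2HG-overproducing fibrosarcoma line after 48 hours of compound exposure at 37 degrees C was determined by luminescence with CellTiter-Glo, and concentration-effect curves were then fitted and categorized.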
IL-1B inflam inh: qHTS for Inhibitors of Inflammasome Signaling: IL-1-beta AlphaLISA Primary Screen; activity change, % at 57.5 µM; THP-1 LPS/ATP IL-1B secretion, AlphaLISA, 16 h; active compounds read low; hit rate 4.7% among 360,000; in the data active = activity change below about -50%; inconclusive = mostly about -30% to -49%
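THP-1 cells pretreated 1 hr with compounds (up to 57.5 uM final), then stimulated with LPS (250 ng/mL final) plus ATP (1.25 mM final); secreted IL-1B measured by AlphaLISA after 16 hr, decreased signal indicating inhibition.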
HT1080 IDH1KD tx: qHTS for induction of synthetic lethality in tumor cells producing 2HG: qHTS for the HT-1080-IDH1KD cell line | Potency, µM (highest dose often 46.1 µM), inactives show top-dose activity, negative = toxicity, hits mostly cytotoxic | HT-1080 IDH1 knockdown viability, ATP luminescence, 48 h | hit rate 2% among 360,000;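 note: potency is the fitted concentration of half-maximal effect; 0% = DMSO wells and -100% = cell-free medium wells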
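Viability of IDH1-knockdown HT-1080 fibrosarcoma cells was assessed by CellTiter-Glo after 48 h at 37 °C with titrated compound; concentration-effect curves were classified by fit quality and response size.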
ALOX12 inh: Primary qHTS assay for inhibitors of human arachidonate 12S-lipoxygenase (ALOX12): Round 2 | hit rate 1.1% among 580,000 | Polyunsaturated fatty acid lipoxygenase ALOX12 (Homo sapiens), P18054 | Potency, µM (doses to about 108 µM), without a hit: top-dose activity change, negative = inhibition, actives largely listed as inhibitors | purified 12hLO, xylenol orange hydroperoxide absorbance | AID 1671190, 2021; note: potency is the fitted concentration of half-maximal effect
Target sequence (P18054 whole entry, looked up): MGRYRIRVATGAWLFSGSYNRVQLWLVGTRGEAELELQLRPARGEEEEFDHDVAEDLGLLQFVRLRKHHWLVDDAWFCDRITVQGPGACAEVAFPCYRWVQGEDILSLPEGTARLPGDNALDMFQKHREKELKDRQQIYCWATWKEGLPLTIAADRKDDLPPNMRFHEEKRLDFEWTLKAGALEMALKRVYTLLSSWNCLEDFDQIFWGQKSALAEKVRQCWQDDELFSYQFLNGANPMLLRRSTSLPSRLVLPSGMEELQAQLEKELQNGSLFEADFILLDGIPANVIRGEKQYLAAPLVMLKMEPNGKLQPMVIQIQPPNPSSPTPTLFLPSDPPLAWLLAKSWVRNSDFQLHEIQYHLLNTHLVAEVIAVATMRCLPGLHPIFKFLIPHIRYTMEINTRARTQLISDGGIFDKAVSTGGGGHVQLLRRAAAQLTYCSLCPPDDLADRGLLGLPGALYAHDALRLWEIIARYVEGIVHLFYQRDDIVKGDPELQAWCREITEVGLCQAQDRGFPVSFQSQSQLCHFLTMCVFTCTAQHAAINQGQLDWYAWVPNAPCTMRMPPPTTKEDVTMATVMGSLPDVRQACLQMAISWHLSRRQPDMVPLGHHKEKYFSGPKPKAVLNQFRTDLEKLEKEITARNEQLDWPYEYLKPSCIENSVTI
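Hydroperoxide product was detected by ferrous iron/xylenol orange as the 573 to 405 nm absorbance ratio. Arachidonic acid at 40 uM (final) was turned over for 30 min at room temperature by 150 nM human 12hLO, pH 7.0 Hepes buffer, after 15 min compound preincubation.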
DT40 TDP1 no CPT: qHTS for Inhibitors of human tyrosyl-DNA phosphodiesterase 1 (TDP1): qHTS in cells in absence of CPT; DT40 Tdp1-/- hTDP1 cells, no CPT, ATP luminescence, 48 h; Potency, µM (top dose mostly 46.2 µM), without a hit: at the top dose activity change, negative = growth inhibition, hits mostly inhibitors; hit rate 15% among 420,000; AID 686978, 2013; note: potency is the fitted concentration of half-maximal effect; nearly all actives have a fitted effect of over 55% in size
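Growth of hTDP1-complemented DT40 Tdp1-knockout cells is measured by ATP luminescence after at least 48 hr compound exposure at 37 °C, with DMSO substituting for the 20 nM CPT used in the parallel screen.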
DT40 TDP1 CPT: qHTS for Inhibitors of human tyrosyl-DNA phosphodiesterase 1 (TDP1): qHTS in cells in presence of CPT. chicken DT40 Tdp1-/-;hTDP1 cells + 20 nM CPT, ATP luminescence, 48 h. Potency, µM (top dose mostly 46.2 µM), for inactives: at the highest dose activity change, negative = growth inhibition, usual class: inhibitors. hit rate 12% among 420,000; note: potency is the fitted concentration of half-maximal effect; nearly all actives have a fitted effect of over 55% in size
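Cell growth measured by CellTiter-Glo luminescence after a minimum 48 h, 37 C compound exposure with 20 nM CPT in Tdp1-knockout DT40 cells stably expressing hTDP1, seeded 400/well; qHTS titration format.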
* = called active by the depositor; u = inconclusive; x = no result given; [ ] = dose if it differs, or a comment. Unless noted, calls come from the whole dose curve; as a rule, active = well fitted curve in the direction sought with a large enough effect; inconclusive = small, poorly fitted or top-dose-only effect, or another doubt; inactive = no such curve, though single readings can be large; an effect the other way counts as inactive or inconclusive. Unless noted, % is set by controls: 0 for no effect and ±100 for the full control effect.

SMILES | HT1080-NT tox | IL-1B inflam inh | HT1080 IDH1KD tx | ALOX12 inh | DT40 TDP1 no CPT | DT40 TDP1 CPT
Cc1cc(C(=O)NC2CCCCC2C)cs1 (stereo not drawn) | x | x | x | 9% | x | x
Cc1ccc(-c2nnc(Nc3cccc(Cl)c3)c3ccccc23)cc1S(=O)(=O)N1CCOCC1 | x | x | x | u | 4.1µM* | 16µM*
CCNNC(=O)C(O)(c1cccc(C)c1)c1cccc(C)c1 | 18% | -3 | 23% | -16% | -23% | -19%
CC(C)C1C(=O)N(Cc2cn(CCC3OCCO3)nn2)CCS(=O)(=O)N1Cc1ccc(-c2ccc(Cl)cc2)cc1 (stereo not drawn) | 18µM* | u | u | -2% | 4.1µM* | 3.3µM*
N#CC1=C(N)N(c2ccc(Br)cc2)C2=C(C(=O)CCC2)C1c1cccnc1 (stereo not drawn) | 13µM* | -25 | u | u | 20% | -28%
Cc1cccc(NC(=O)CSc2ncc3c(n2)-c2ccc(Cl)cc2N(C)S3(=O)=O)c1 | x | x | x | -9% | x | x
CCn1c2ccccc2c2cc(C3C(C#N)=C(N)Oc4n[nH]c(COC)c43)ccc21 (stereo not drawn) | 11µM* | u | 8.9µM* | -15% | 26µM* | u
CCOC(=O)c1sc(Nc2ccc(F)cc2)nc1C | -13% | -21 | -2% | 0% | u | u
Cc1cc(C(=O)N2CC(F)(F)C[C@H]2c2nnc(C3CC3)o2)on1 | x | x | x | 43% | x | x
O=C(NCc1ccco1)c1cccc2c1C(=O)c1ccc(N3CCC(Cc4ccccc4)CC3)cc1S2(=O)=O | 0% | 33 | -2% | x | 13µM* | 13µM*
CN(C(=O)CN1CCC(c2cc3ccccc3[nH]2)CC1)C1CC1 | x | x | x | 9% | x | x
CCC[C@@H](CNC)NC[C@H](Cc1ccccc1)NCCCCc1ccccc1 | u | -70* | u | -3% | 12µM* | 9.2µM*
Cc1n[nH]c(C)c1CCCCOc1ccccc1F | -6% | u | -17% | 0% | u | -28%
Cc1cccc(-c2ccc3[nH]c4c(c3c2)CCN2C[C@@H]([C@H](C)O)[C@@H](N(C)C(=O)Nc3ccc(F)cc3)C[C@@H]42)c1 | 21µM* | -23 | u | 0% | 18µM* | 16µM*
Cc1cccc(C(=O)NNC(=S)NC(=O)c2ccccc2)c1 | u | u | u | 122% | 21µM* | 18µM*
CCCN(C(=O)c1cc2c(=O)[nH]c3ccc(C)cc3c2s1)c1ccc(CC)cc1 | x | x | x | -24% | -11% | -3%
COc1cccc(CNC(=S)Nc2ccc3c(c2)c(=O)n(C)n3Cc2ccccc2)c1 | 25% | -11 | 0% | u | u | u
CCN(CC)C(=O)c1cccc(-c2csc(C(O)(c3ccccc3)C(F)(F)F)n2)c1 (stereo not drawn) | 23µM* | -4 | 16µM* | -2% | 16µM* | u
CCc1ccc(NC(=O)c2ccc3c(=O)n4c(nc3c2)CCCCC4)cc1 | -1% | -5 | 0% | 1% | u | u
CCN1/C(=C2\SC(=S)N(Cc3ccccc3)C2=O)Sc2ccccc21 | 11% | -3 | 12% | -21% | u | -23%
CN1CCN(c2ccccc2NC(=O)c2ccc(-c3ccccc3)cc2)CC1 | u | -59* | u | u | 16µM* | u
CCOc1ccc(S(=O)(=O)Nc2cc(SCC(=O)O)c(O)c3ccccc23)cc1 | 23µM* | 94 | 23µM* | u | 4.6µM* | 3.7µM*
CCOC(=O)C(=O)Nc1c(C(=O)Nc2ccc(C)cc2)oc2ccccc12 | x | x | x | -26% | x | x
COC[C@]1(O)CCN(S(=O)(=O)c2cccc(C(=O)O)c2)CC1(C)C | x | x | x | 8% | x | x
CC(=O)Nc1ccc(CN2CCn3c(nn(-c4cccc(Cl)c4)c3=O)C2)cc1 | x | x | x | 6%[6.33 µM] | x | x
SMILES | HT1080-NT tox | IL-1B inflam inh | HT1080 IDH1KD tx | ALOX12 inh | DT40 TDP1 no CPT | DT40 TDP1 CPT
COc1cc(/C=C/C(=O)c2ccc(F)cc2)cc(OC)c1OC | 23µM* | -74* | 18µM* | 76% | 16µM* | u
Cc1ccc(N(C)C(=O)c2cc(-c3ccco3)nc3ccccc23)cc1 | x | x | x | 35µM* | x | x
CS(=O)(=O)c1ccccc1-c1nc(-c2ccc(C(F)(F)F)cc2)no1 | -5% | u | -3% | -5% | 16µM* | u
Cc1ccc(/C=C/c2ccc(=O)n(Cc3ccc(F)cc3)n2)cc1 | -22% | 0 | u | u | u | u
O=C1[C@@H]2C[C@@H](O)CN2C2(CN(C3CCCCC3)C2)C(=O)N1Cc1ccccc1Cl | x | x | x | 66%[176 µM] | x | x
CC(=O)NC1=NN(C(C)=O)C(C)(c2ccccn2)S1 (stereo not drawn) | 11% | 5 | 11% | 1% | u | 23%
Cc1ccc(-c2nnc(Nc3cccc(Cl)c3)c3ccccc23)cc1S(=O)(=O)N1CCCCC1 | x | x | x | -4% | -22% | u
O=C(/C=C/c1ccc(OC2CSC2)cc1)c1ccccc1 | u | -11 | u | 8% | 18µM* | 18µM*
Cn1c2ccccc2c(=O)c2ccc(Cl)cc21 | -1% | -25 | 0% | 0% | -29% | -3%
O=C(COC(=O)c1cccc([N+](=O)[O-])c1)NC1CCCC1 | -1% | -12 | 0% | -1% | 9% | -3%
COCCn1c(C)cc(C(=O)COC(=O)Cc2n[nH]c(=O)c3ccccc23)c1C | 1% | -11 | -5% | u | 21µM* | u
CN(Cc1ccccn1)C1CCCc2ccccc21 (stereo not drawn) | x | x | x | 56%[176 µM] | x | x
Cc1ccc(C(=O)NCCn2c(C)cc3ccccc32)cc1[N+](=O)[O-] | x | x | x | -4% | x | x
Cc1ccc2c(Cl)cc(Cl)c(OCC(=O)Nc3cccc(S(=O)(=O)N(C)C)c3)c2n1 | -1% | 24 | 1% | -19% | 21µM* | u
Cc1ccc(CNC(=O)c2c(C)noc2-c2ccc3c(c2)OCO3)o1 | x | x | x | 7% | x | x
O=C(CSc1nc2ccccc2s1)N1c2ccccc2Sc2ccc(C(F)(F)F)cc21 | -2% | 29 | -13% | 5% | 15µM* | u
COc1cccc(NC(=S)N/N=C2\CC(C)(C)Oc3ccc(O)cc32)c1 | -12% | -28 | -13% | 32µM* | u | u
Cc1ccn2c(Nc3ccccc3C)c(-c3ccncc3)nc2c1 | -1% | -89* | 7% | -26% | 15µM* | 16µM*
